Paper PMC4336329 (PLoS ONE, 2015)
Hit rate of the full screen: of about 310,000 compounds, about 2,200 (0.71%) showed an effect of 50% or more. The effect is printed as a negative number. For the sample, strong results were picked, then their nearest neighbours and some compounds at random.

The compounds below were run against human ether-à-go-go-related gene (hERG) potassium channel (human, UniProt Q12809) (assay: primary screen, population patch clamp on CHO cells stably expressing hERG; higher = less effect of the substance).
Protocol: Briefly, Chinese hamster ovary (CHO) cells stably expressing the hERG channel were dislodged from tissue culture flasks and dispensed into PPC plates. […] During the recording, background leak currents were estimated by a 100 ms step to -80 mV from an initial holding potential of -70 mV and subtracted from the subsequent current measurement. The campaign was conducted in two phases using slight differences in recording protocol. In the first phase, the initial voltage pulse used a 100 ms step to -30 mV from a holding potential of -70 mV, a 2 s conditioning step to +25 mV, and a 2 s test step to -30 mV. During the second phase of the screen, the potential during the conditioning step was raised to +45 mV. In both phases of the campaign, a secondary voltage pulse was applied using the same parameters as the second phase initial pulse. The initial and secondary pulses were applied in the absence of compound, and upon application of 1 μM and 10 μM test concentrations. Small molecule effects on hERG current density were quantified by […].

Sequence of human ether-à-go-go-related gene (hERG) potassium channel (Q12809 whole entry, looked up): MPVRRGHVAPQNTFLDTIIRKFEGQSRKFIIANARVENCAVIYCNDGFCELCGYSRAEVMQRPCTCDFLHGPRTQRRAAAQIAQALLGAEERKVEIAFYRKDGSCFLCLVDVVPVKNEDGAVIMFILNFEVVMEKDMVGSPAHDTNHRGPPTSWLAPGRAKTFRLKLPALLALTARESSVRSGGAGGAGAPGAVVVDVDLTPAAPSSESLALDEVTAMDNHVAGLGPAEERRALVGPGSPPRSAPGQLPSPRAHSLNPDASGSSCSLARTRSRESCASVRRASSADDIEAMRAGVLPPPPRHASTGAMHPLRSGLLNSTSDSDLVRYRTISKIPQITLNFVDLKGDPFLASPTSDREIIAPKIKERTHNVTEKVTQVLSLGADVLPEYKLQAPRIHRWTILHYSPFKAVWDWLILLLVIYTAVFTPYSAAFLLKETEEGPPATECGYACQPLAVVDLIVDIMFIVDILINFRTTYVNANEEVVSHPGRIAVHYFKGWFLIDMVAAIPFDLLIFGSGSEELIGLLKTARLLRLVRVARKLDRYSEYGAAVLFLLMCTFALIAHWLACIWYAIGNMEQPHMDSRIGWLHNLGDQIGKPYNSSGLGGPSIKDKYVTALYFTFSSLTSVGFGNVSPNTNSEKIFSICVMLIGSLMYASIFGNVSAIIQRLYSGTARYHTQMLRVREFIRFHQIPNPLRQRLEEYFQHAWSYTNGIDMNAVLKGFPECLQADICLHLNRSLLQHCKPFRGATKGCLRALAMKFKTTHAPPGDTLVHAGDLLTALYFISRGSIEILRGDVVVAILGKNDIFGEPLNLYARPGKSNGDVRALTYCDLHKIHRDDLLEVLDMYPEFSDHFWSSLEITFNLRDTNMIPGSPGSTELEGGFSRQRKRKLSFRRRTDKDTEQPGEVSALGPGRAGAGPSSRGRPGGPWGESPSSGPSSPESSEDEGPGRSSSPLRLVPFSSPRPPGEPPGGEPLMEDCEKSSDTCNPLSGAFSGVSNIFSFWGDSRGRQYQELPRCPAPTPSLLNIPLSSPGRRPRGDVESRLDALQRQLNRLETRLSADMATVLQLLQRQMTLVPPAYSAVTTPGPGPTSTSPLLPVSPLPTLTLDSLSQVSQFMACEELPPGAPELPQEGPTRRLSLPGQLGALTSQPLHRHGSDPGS

Row | SMILES | hERG current change (%, negative = inhibition) at 1uM
1 | CS(=O)(=O)N1N=C(c2ccco2)CC1c1ccccc1Cl (stereo not drawn) | 9.15%
2 | COc1ccccc1C(=O)Nc1ccnn1C1CCN(CC2CC=CCC2)CC1 (stereo not drawn) | -69.1%
3 | Cc1ccc(NC(=O)CN2CCC(NC(=O)c3cccc(F)c3)CC2)cc1C | -13.4%
4 | CCCCN(C(=O)CSc1nn(-c2ccc(F)cc2)c(=S)s1)c1c(N)n(CCCC)c(=O)[nH]c1=O | 8.15%
5 | COc1cc(CCC(=O)N2CCN(c3ccccc3)CC2)cc(OC)c1OC | -0.0932%
6 | COc1ccccc1NC(=S)N1CCN(C/C=C/c2ccccc2)CC1 | 7.29%
7 | Cl.O=C(NCCN1CCCC1)c1cccc(Cl)c1 | -13.1%
8 | CSc1cccc(NC(=S)N(CCCN2CCCC2)Cc2cccs2)c1 | -17.9%
9 | Cc1cccc(CN2CCC(C(=O)Nc3cccc(-c4cscn4)c3)CC2)n1 | -4.56%
10 | Cc1ccc(C(C(=O)NC2CCCC2)N(Cc2ccccc2)C(=O)c2csnn2)o1 (stereo not drawn) | 12.4%
11 | O=C(c1cccc([N+](=O)[O-])c1)N1CCN(c2ccc(Cl)cc2)CC1 | 2.13%
12 | CN(C(=O)c1ccncc1)c1nnc(-c2cccnc2)s1 | 12.8%
13 | Cc1ccc(C(=O)N/C(=C/c2cccs2)C(=O)N2CCCCCC2)cc1 | -13.9%
14 | CSc1ccc(CN(C)CCc2ccccn2)cc1.O=C(O)C(=O)O | -21.3%
15 | COC(=O)C1=C(c2cc3ccccc3o2)C[C@@H]2CC[C@H]1N2C(=O)N1CCCC1 | 7.5%
16 | O=C(CSc1ccc(-c2ccccc2)nn1)Nc1ccc2c(c1)OCCO2 | 8.92%
17 | Cc1ccccc1C(=O)Nc1ccnn1C1CCN(Cc2ccncc2)CC1 | -3.47%
18 | COc1ccc(Cc2noc(CN3CCN(C4CCc5ccccc5C4)CC3)n2)cc1OC (stereo not drawn) | -32%
19 | COc1ccc(S(=O)(=O)N2CCCC(N(C)CCc3ccccc3)C2)cc1OC (stereo not drawn) | -26.5%
20 | COC(=O)C1=C(C(=O)OC)SC2(S1)C(C(=O)OC)=C(C(=O)OC)SC1=C2c2cc(C)ccc2NC1(C)C | 11%
21 | COc1ccc(C)cc1S(=O)(=O)N(CC(=O)N1CCCC1)c1ccc(C)cc1 | -25.1%
22 | N#CCCN(CCN1CCCC1)S(=O)(=O)c1ccc(-c2ccc([N+](=O)[O-])cc2)cc1 | -76.5%

Row | SMILES | hERG current change (%, negative = inhibition) at 1uM
23 | O=C(Nc1ccc(NC(=O)c2cccs2)cc1)c1cccnc1 | 13.4%
24 | O=C(NCc1ccco1)c1cccc(NS(=O)(=O)c2ccccc2F)c1 | 6.58%
25 | O=C(CNC(=O)/C(=C\c1ccc(Br)cc1)NC(=O)c1ccccc1)OCc1ccccc1 | -48%
26 | O=c1cc2oc3cc(O)c(O)cc3c(-c3ccccc3[N+](=O)[O-])c-2cc1O | 8.61%
27 | C=CCC1c2cccc(C(=O)O)c2C(=O)N1c1cccc(C)c1 (stereo not drawn) | 11.5%
28 | Cc1cc(C)c(CN2CCC(n3nccc3NC(=O)c3ccccc3Cl)CC2)cc1C | 1.2%
29 | O=C(CN1CCC(NC(=O)c2cccc(F)c2)CC1)Nc1ccc(Br)cc1 | -53.9%
30 | CC(C)c1ccc(CN2CCC(Oc3ccc(C(=O)N4CCCC4)cc3)CC2)cc1 | -33.7%
31 | Cc1ccc(Cl)cc1NC(=O)c1ccc(CSc2nnnn2C)cc1 | 9.74%
32 | COc1ccc(CCNC(=O)C2CCN(Cc3nc(-c4ccccc4F)oc3C)CC2)cc1OC | -17.3%
33 | Cc1ccc2nc3c(cc(C(=O)NCc4ccco4)c(=N)n3C3CCCC3)c(=O)n2c1 | -83.2%
34 | Cl.Nc1c2c(nc3ccccc13)CCCC2 | -12.6%
35 | O=C(Nc1ccnn1C1CCN(Cc2ccc(CO)o2)CC1)c1ccccc1Cl | 6.94%
36 | COc1ccc(CNC(=O)C(C)N2C(=O)NC(c3ccccc3)(c3ccccc3)C2=O)cc1 (stereo not drawn) | -56.1%
37 | CC(C)S(=O)(=O)N1CCN(c2ccnc3cc(Cl)ccc23)CC1 | -55.2%
38 | Cc1ccc(NC(=O)C(C)Sc2nnc(-c3cccnc3)o2)cc1 (stereo not drawn) | 14%
39 | O=C1C2=C(SCCS2)C(=O)N1c1ccccc1 | 20.6%
40 | CC(=O)Oc1ccc(-c2cccc(C(=O)NCCO)c2)cc1 | 16.3%
41 | COc1cc(C(=O)N[C@@H](C)C(=O)N2CCC3(CC2)NCCc2[nH]cnc23)cc(OC)c1OC | 15.3%
42 | C=CCNc1nc(N2CCCC2)nc2ccccc12 | -66%
43 | COc1ccc(-c2csc(NC(=O)CCNC(=O)c3ccco3)n2)cc1OC | -3.11%
44 | O=C(O)CCn1cc(/C=C/C(=O)c2ccc(Cl)cc2)c(-c2cccc(Br)c2)n1 | 14.7%

Row | SMILES | hERG current change (%, negative = inhibition) at 1uM
45 | CC(C)C(Sc1nc(-c2ccccc2)cc(-c2ccccc2)c1C#N)C(=O)O (stereo not drawn) | 9.23%
46 | CN(C)C/C=C(/c1ccc(Br)cc1)c1cccnc1.Cl | -60.8%
47 | Cc1cc(C)n2nc(-c3cnn(C)c3C(F)(F)F)cc2n1 | 1.96%
48 | [Cl-].[NH3+]CCCn1c(C(=O)c2ccc(Cl)cc2)c2ccc(C(F)(F)F)cc2[n+]1[O-] | -80.9%
49 | CCn1c(CC(=O)Nc2ccccc2)nnc1SCC(=O)NC1CCCC1 | 5.86%
50 | Cc1ccc(OCC(O)Cn2c(=N)n(CCN3CCCCC3)c3ccccc32)cc1.Cl (stereo not drawn) | -30.1%
51 | CCOC(=O)C1(Cc2ccccc2)CCCN(Cc2ccc(OCC)c(CO)c2)C1 (stereo not drawn) | 4.54%
52 | Nc1nc(/C=C/c2cccnc2)nc(-c2ccccc2O)n1 | 10.4%
53 | COc1ccc(CNC2CCN(Cc3ccccc3)CC2)cc1 | -3.31%
54 | CCN(CC)CCCN=Cc1c(O)n(Cc2ccccc2)c(=O)c2ccccc12 | -77.3%
55 | O=C(NCCN1CCN(C(=O)c2cccc([N+](=O)[O-])c2)CC1)C(=O)NCc1ccc(Cl)cc1 | 0.645%
56 | Cl.OC(COc1ccc(Cl)cc1)CN1C2=NCCCN2c2ccccc21 (stereo not drawn) | -82%
57 | CCOC(=O)C(C)Sc1nnc(Cn2c(=O)sc3ccccc32)n1-c1ccccc1 (stereo not drawn) | 4.98%
58 | O=C(NCc1ccco1)C1CCCN(S(=O)(=O)c2cc(Cl)ccc2Cl)C1 (stereo not drawn) | 2.52%
59 | Cc1cccc(OC(=O)NCCOC(=O)N(O)c2ccc(Cl)cc2)c1 | 1.04%
60 | CCOc1ccc(C(=O)C[n+]2ccc(C(=O)NCc3ccccc3)cc2)cc1.[Br-] | 4.11%
61 | CC(=O)Nc1ccc(-n2c(C)ccc2C)cc1 | 12.9%
62 | Cc1ccc(S(=O)(=O)N2CCN(c3ccc([N+](=O)[O-])c4cccnc34)CC2)cc1 | 7.53%
63 | COc1ccc([N+](=O)[O-])c(OC)c1C(=O)NC(=O)Nc1c(F)c(F)c(F)c(F)c1F | 4.71%
64 | COCc1nc(-c2ccc(-c3ccc(C)cc3)nc2OC)no1 | 4.81%
65 | CC(C)=CCN1CCN(Cc2cccn2-c2ncccn2)CC1CCO (stereo not drawn) | -3.9%
66 | COc1cccc(N2CCN(S(=O)(=O)c3ccc(-c4coc(C)n4)cc3)CC2)c1 | 11.7%

Row | SMILES | hERG current change (%, negative = inhibition) at 1uM
67 | COc1ccc2[nH]c(CN3CCN(CC=C(C)C)C(CCO)C3)c(C)c2c1 (stereo not drawn) | 10.7%
68 | Cc1ccc(C(=O)N/C(=C/c2ccc(-c3cccc([N+](=O)[O-])c3)o2)C(=O)NCCCN(C)C)cc1 | -73.3%
69 | Cc1c(CCOC(=O)CC23CC4CC(CC(C4)C2)C3)sc[n+]1CC(=O)c1ccccc1.[Br-] | -6.04%
70 | CC(Sc1nnc(C2CC2)n1C1CC1)C(=O)N(C)Cc1cccc(F)c1 (stereo not drawn) | -2.8%
71 | OCC1(CCCc2ccccc2)CCN(C2CCSCC2)CC1 | -65.4%
72 | Cc1ccc(-c2nn(-c3ccccc3Cl)cc2C(=O)NCC2CCCO2)cc1 (stereo not drawn) | 18.4%
73 | CCC(=O)c1ccccc1OCCCN1CCC(Cc2ccccc2)CC1.O=C(O)C(=O)O | -87%
74 | O=C(NC1CCCCCC1)c1cc(=O)[nH]c2ccc(S(=O)(=O)N3CCOCC3)cc12 | 1.03%
75 | CCN(CC)CCCN=Cc1c(-c2ccccc2)[nH]n(-c2nc3ccccc3s2)c1=O | -81.7%
76 | Cc1oc(-c2ccc(Cl)cc2)nc1CN1CCC(C(=O)NCc2ccco2)CC1 | -58.3%
77 | COc1ccc(Cl)cc1C(=O)NC(=S)Nc1ccccc1N1CCOCC1 | 9.75%
78 | Cc1noc(C)c1CSCC(=O)N1CCN(c2ccc([N+](=O)[O-])cc2)CC1 | -83.4%
79 | O=C(c1c(F)cccc1F)N1CCN(c2ncccn2)CC1 | 12.5%
80 | COC(=O)c1scc(C)c1-n1ccc(C(=O)C(=O)N(C)C)c1 | 9.29%
81 | CCOC(=O)C1(CCCc2ccccc2)CCN(Cc2ccn[nH]2)CC1 | -27.8%
82 | CN1CCC(N(C)CC(O)c2ccccc2)CC1.O=C(O)C(=O)O (stereo not drawn) | 1.81%
83 | O=C(CSc1nc(O)cc(=O)[nH]1)Nc1ccc2c(c1)CCC2 | 18.4%
84 | CN1CCCN(C(=O)c2ccc(Cl)s2)CC1 | -50.5%
85 | CCOC(=O)C1(CC2CCCCO2)CCN(Cc2c(C)cc(C)cc2-n2cccn2)CC1 (stereo not drawn) | -84.1%
86 | COc1ccc(C(=O)C2CCCN(C3CSCCSC3)C2)c(OC)c1 (stereo not drawn) | -4.62%
87 | O=C(COc1ccccc1)N1CCN(C(=O)c2ccc([N+](=O)[O-])cc2)CC1 | -19%
